Test results as given in PubChem BioAssay AID1159580 (chemical genetic matrix, 2015).
Several values for one entry are separate records, joined by “and”; a condition that tells them apart may be missing. Equal values may be shown once. The whole screen tested about 5,500 compounds, of which about 2,000 (36%) were called active. Not shown: some 18% with an inconclusive outcome. Rule as the data show it: active = normalized growth mostly below about 0.91 (no sharp cut-off); inconclusive = no clear call, values can overlap the other calls; inactive = mostly above about 0.92. This is one part of the list.

Test: chemical genetic growth profiling, strain panel (AID 1159580);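 also: tested at 20 µM; growth read once vehicle control cultures reached saturation at 30 °C; 1 = growth at the plate median or of vehicle wells; lower values mean less growth of the strain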
Settings: S. cerevisiae deletion strains, growth OD

Measured: normalized growth

COC(=O)C1=CO[C@@H](O[C@@H]2O[C@H](CO)[C@@H](O)[C@H](O)[C@H]2O)[C@@H]2[C@@H](C)[C@@H](O)C[C@H]12
inactive: locus YAL013W, strain DEP1, stronger effect = lower value 1 | locus YAL021C, strain ccr4, stronger effect = lower value 0.973 | locus YAL026C, strain drs2, stronger effect = lower value 1.01 | locus YAL030W, strain snc1, stronger effect = lower value 0.996 | locus YBL061C, strain skt5, stronger effect = lower value 0.999 | locus YBR009C, strain hhf1, stronger effect = lower value 0.998 | locus YBR021W, strain FUR4, stronger effect = lower value 1.02 | locus YBR023C, strain chs3, stronger effect = lower value 0.994 | locus YBR171W, strain sec66, stronger effect = lower value 1 | locus YBR229C, strain ROT2, stronger effect = lower value 1.01 | locus YBR231C, strain swc5, stronger effect = lower value 1.01 | locus YBR279W, strain paf1, stronger effect = lower value 0.989 | locus YCL011C, strain gbp2, stronger effect = lower value 0.997 | locus YCL016C, strain dcc1, stronger effect = lower value 0.979 | locus YCL029C, strain bik1, stronger effect = lower value 0.989 | locus YCL061C, strain MRC1, stronger effect = lower value 0.973 | locus YCL069W, strain vba3, stronger effect = lower value 0.999 | locus YCR088W, strain abp1, stronger effect = lower value 0.998 | locus YDL005C, strain med2, stronger effect = lower value 0.989 | locus YDL035C, strain GPR1, stronger effect = lower value 1.02 | locus YDL040C, strain nat1, stronger effect = lower value 1 | locus YDL074C, strain BRE1, stronger effect = lower value 1 | locus YDL101C, strain DUN1, stronger effect = lower value 0.996 | locus YDL134C, strain PPH21, stronger effect = lower value 1.08 | locus YDL185W, strain tfp1, stronger effect = lower value 0.967 | locus YDL192W, strain arf1, stronger effect = lower value 1 | locus YDR001C, strain nth1, stronger effect = lower value 1 | locus YDR069C, strain doa4, stronger effect = lower value 0.998 | locus YDR101C, strain arx1, stronger effect = lower value 0.977 | locus YDR137W, strain rgp1, stronger effect = lower value 1 | locus YDR150W, strain NUM1, stronger effect = lower value 0.993 | locus YDR159W, strain sac3, stronger effect = lower value 0.998 | locus YDR162C, strain NBP2, stronger effect = lower value 1.01 | locus YDR195W, strain ref2 0.989 | locus YDR297W, strain sur2, stronger effect = lower value 0.996 | locus YDR318W, strain mcm21, stronger effect = lower value 1.01 | locus YDR334W, strain swr1, stronger effect = lower value 1.01 | locus YDR335W, strain msn5, stronger effect = lower value 0.995 | locus YDR388W, stronger effect = lower value 0.995 | locus YDR392W, strain spt3, stronger effect = lower value 0.891 | locus YDR502C, strain sam2, stronger effect = lower value 1.01 | locus YEL003W, strain gim4, stronger effect = lower value 1.02 | locus YEL037C, strain rad23, stronger effect = lower value 1.01 | locus YEL061C, strain CIN8 (second series), stronger effect = lower value 1 | locus YEL061C, strain CIN8, stronger effect = lower value 1.01 | locus YER015W, strain faa2, stronger effect = lower value 0.995 | locus YER016W, strain bim1, stronger effect = lower value 0.999 | locus YER110C, stronger effect = lower value 0.976 | locus YER111C, strain swi4, stronger effect = lower value 0.991 | locus YER155C, strain BEM2 (second series), stronger effect = lower value 0.986 | locus YER155C, strain BEM2, stronger effect = lower value 0.997 | locus YER167W, strain BCK2, stronger effect = lower value 1 | locus YFR010W, strain ubp6, stronger effect = lower value 1 | locus YGL078C, strain dbp3, stronger effect = lower value 0.989 | locus YGL086W, strain mad1, stronger effect = lower value 0.943 | locus YGL167C, strain pmr1, stronger effect = lower value 1.01 | locus YGL173C, strain kem1, stronger effect = lower value 1.02 | locus YGL227W, strain vid30, stronger effect = lower value 0.994 | locus YGL240W, strain doc1, stronger effect = lower value 0.987 | locus YGL248W, strain PDE1, stronger effect = lower value 1.02 | locus YGL253W, strain hxk2, stronger effect = lower value 1.01 | locus YGR078C, strain PAC10, stronger effect = lower value 1 | locus YGR135W, strain pre9, stronger effect = lower value 1 | locus YGR229C, strain SMI1, stronger effect = lower value 1.03 | locus YGR252W, strain gcn5, stronger effect = lower value 1.14 | locus YHR013C, strain ard1, stronger effect = lower value 1.03 | locus YHR027C, strain rpn1, stronger effect = lower value 1 | locus YHR030C, strain SLT2, stronger effect = lower value 0.992 and 1.04 | locus YHR079C, strain IRE1 (second series), stronger effect = lower value 0.979 | locus YHR079C, strain IRE1, stronger effect = lower value 1.06 | locus YHR094C, strain hxt1, stronger effect = lower value 0.998 | locus YHR129C, strain ARP1, stronger effect = lower value 1 | locus YHR142W, strain chs7, stronger effect = lower value 1 | locus YHR200W, strain rpn10, stronger effect = lower value 0.979 | locus YIL066C, strain RNR3, stronger effect = lower value 1.01 | locus YIL073C, strain SPO22, stronger effect = lower value 0.986 | locus YIL125W, strain kgd1, stronger effect = lower value 0.985 | locus YIR030C, strain dcg1, stronger effect = lower value 0.996 | locus YJL092W, strain hpr5, stronger effect = lower value 1 | locus YJL095W, strain BCK1 (second series), stronger effect = lower value 1 | locus YJL095W, strain BCK1, stronger effect = lower value 1.04 and 1 | locus YJL115W, strain asf1, stronger effect = lower value 0.999 | locus YJL129C, strain trk1, stronger effect = lower value 0.986 | locus YJL134W, strain LCB3, stronger effect = lower value 1 | locus YJL154C, strain vps35, stronger effect = lower value 1.01 | locus YJL164C, strain tpk1, stronger effect = lower value 1 | locus YJL166W, strain qcr8, stronger effect = lower value 0.972 | locus YJL168C, strain set2, stronger effect = lower value 0.978 | locus YJL187C, strain SWE1 (second series), stronger effect = lower value 1 | locus YJL187C, strain SWE1, stronger effect = lower value 1 | locus YJR043C, strain POL32, stronger effect = lower value 1.01 | locus YJR066W, strain TOR1, stronger effect = lower value 1.01 | locus YJR075W, strain HOC1, stronger effect = lower value 0.995 | locus YKL009W, strain mrt4, stronger effect = lower value 1.01 | locus YKL068W, stronger effect = lower value 0.987 | locus YKL085W, strain MDH1 (second series), stronger effect = lower value 0.978 | locus YKL085W, strain MDH1, stronger effect = lower value 0.978 | locus YKL160W, strain elf1, stronger effect = lower value 0.961 | locus YKL190W, strain CNB1, stronger effect = lower value 1 | locus YKR001C, strain vps1, stronger effect = lower value 0.999 | locus YKR026C, strain gcn3, stronger effect = lower value 0.997 | locus YKR091W, strain srl3, stronger effect = lower value 0.992 | locus YLL001W, strain dnm1, stronger effect = lower value 0.973 | locus YLL026W, stronger effect = lower value 1 | locus YLL041C, strain sdh2, stronger effect = lower value 0.994 | locus YLR027C, strain aat2, stronger effect = lower value 0.994 | locus YLR039C, strain RIC1, stronger effect = lower value 1.05 | locus YLR058C, strain SHM2, stronger effect = lower value 1.01 | locus YLR102C, strain apc9, stronger effect = lower value 0.984 | locus YLR113W, strain HOG1, stronger effect = lower value 0.991 | locus YLR221C, strain rsa3, stronger effect = lower value 0.971 | locus YLR258W, strain gsy2, stronger effect = lower value 0.981 | locus YLR262C, strain YPT6 (second series), stronger effect = lower value 0.985 | locus YLR262C, strain YPT6, stronger effect = lower value 1.08 | locus YLR268W, strain sec22, stronger effect = lower value 0.968 | locus YLR320W, strain mms22, stronger effect = lower value 0.964 | locus YLR330W, strain CHS5, stronger effect = lower value 0.984 | locus YLR342W, strain FKS1 (second series), stronger effect = lower value 1.04 | locus YLR342W, strain FKS1, stronger effect = lower value 0.995 | locus YLR357W, strain rsc2, stronger effect = lower value 0.986 | locus YLR370C, strain arc18, stronger effect = lower value 0.992 | locus YLR371W, strain rom2, stronger effect = lower value 0.973 | locus YLR384C, strain iki3, stronger effect = lower value 1 | locus YLR418C, strain cdc73, stronger effect = lower value 1.04 | locus YML016C, strain PPZ1, stronger effect = lower value 0.997 | locus YML032C, strain rad52, stronger effect = lower value 1.03 | locus YML120C, strain ndi1, stronger effect = lower value 0.99 | locus YML124C, strain tub3, stronger effect = lower value 0.988 | locus YMR058W, strain fet3, stronger effect = lower value 1 | locus YMR078C, strain ctf18, stronger effect = lower value 0.954 | locus YMR125W, strain sto1, stronger effect = lower value 0.97 | locus YMR129W, stronger effect = lower value 1.01 | locus YMR205C, strain PFK2, stronger effect = lower value 0.952 | locus YMR223W, strain ubp8, stronger effect = lower value 1.01 | locus YMR231W, strain pep5, stronger effect = lower value 1 | locus YMR263W, strain SAP30, stronger effect = lower value 0.996 | locus YMR307W, strain GAS1, stronger effect = lower value 1.18 | locus YNL067W, strain RPL9B, stronger effect = lower value 1 | locus YNL071W, strain lat1, stronger effect = lower value 1 | locus YNL183C, strain NPR1, stronger effect = lower value 1 | locus YNL209W, strain ssb2, stronger effect = lower value 1 | locus YNL233W, strain BNI4, stronger effect = lower value 1 | locus YNL248C, strain rpa49, stronger effect = lower value 0.982 | locus YNL250W, strain rad50, stronger effect = lower value 0.939 | locus YNL271C, strain bni1, stronger effect = lower value 0.989 | locus YNL298W, strain CLA4, stronger effect = lower value 1 | locus YNL307C, strain MCK1, stronger effect = lower value 0.979 | locus YNL322C, strain KRE1 (second series), stronger effect = lower value 0.989 | locus YNR049C, strain mso1, stronger effect = lower value 0.997 | locus YNR052C, strain pop2, stronger effect = lower value 0.997 | locus YOL012C, strain htz1 1.13 | locus YOL147C, strain pex11, stronger effect = lower value 0.988 | locus YOR001W, strain rrp6, stronger effect = lower value 1 | locus YOR061W, strain CKA2, stronger effect = lower value 1.01 | locus YOR069W, strain VPS5, stronger effect = lower value 0.995 | locus YOR070C, strain gyp1, stronger effect = lower value 0.999 | locus YOR080W, strain dia2, stronger effect = lower value 0.997 | locus YOR083W, strain WHI5, stronger effect = lower value 0.958 | locus YOR106W, strain vam3, stronger effect = lower value 0.989 | locus YOR136W, strain idh2, stronger effect = lower value 0.991 | locus YOR144C, strain elg1, stronger effect = lower value 0.993 | locus YOR184W, strain ser1, stronger effect = lower value 1 | locus YOR231W, strain MKK1, stronger effect = lower value 1.03 | locus YOR265W, strain rbl2, stronger effect = lower value 0.999 | locus YOR270C, strain vph1, stronger effect = lower value 1.02 | locus YOR290C, strain snf2, stronger effect = lower value 0.98 | locus YOR316C, strain cot1, stronger effect = lower value 0.996 | locus YPL051W, strain arl3, stronger effect = lower value 0.977 | locus YPL055C, strain LGE1, stronger effect = lower value 1.01 | locus YPL078C, strain atp4, stronger effect = lower value 0.965 | locus YPL106C, strain sse1, stronger effect = lower value 0.948 | locus YPL240C, strain hsp82, stronger effect = lower value 0.996 | locus YPL256C, strain CLN2, stronger effect = lower value 1.05 | locus YPR119W, strain clb2, stronger effect = lower value 0.981 | locus YPR141C, strain kar3, stronger effect = lower value 0.977 | locus YPR163C, strain tif3, stronger effect = lower value 0.984 | locus YPR167C, strain met16, stronger effect = lower value 0.995 | strain wtn01, stronger effect = lower value 0.948
